Test results reported in PubChem BioAssay.
Calls of active or inactive are those of the source.

Legend:
[1] = system: Plasmodium falciparum Sir2 (PF13_0152, Sir2A); assay: Plasmodium falciparum Sir2A binding compounds – biochemical, small-molecule microarray, 635 nm fluorescence, primary screen (AID 1098); conditions: fluorescence 635 nm, higher = more signal;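 further: score merges spot fluorescence intensity with its signal-to-noise ratio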
[2] = probe aDKK1 binding to arrayed compounds – biochemical, biotinylated probe, 635/667 nm fluorescence, primary screen (AID 1099); conditions: small-molecule microarray, higher = more signal;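 further: score merges 667nm spot fluorescence with signal to noise across triplicate slides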
[3] = probe aCHRDL2 binding to arrayed compounds – biochemical, biotinylated probe, 635/667 nm fluorescence, primary screen (AID 1100); conditions: small-molecule microarray, higher = more signal
[4] = change in splice reporter luminescence, either direction, cell-based, HEK293, spliceosome inhibition project, primary screen (AID 1101); conditions: HEK293 splicing luciferase reporter, 24 h, higher = more signal, called active from +8 up or from −8 down;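 further: HEK293 cells carrying a splicing-competent luciferase reporter gene; test concentration not given here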
[5] = molecular target: Fibroblast growth factor 10 (Homo sapiens) (UniProt O15520); assay: compounds binding fibroblast growth factor 10 – biochemical, small-molecule microarray, 635 nm fluorescence, primary screen (AID 1102); conditions: FGF10 binding, fluorescence 635 nm, higher = more signal
Sequence of Fibroblast growth factor 10 (Homo sapiens) (O15520 whole entry, looked up): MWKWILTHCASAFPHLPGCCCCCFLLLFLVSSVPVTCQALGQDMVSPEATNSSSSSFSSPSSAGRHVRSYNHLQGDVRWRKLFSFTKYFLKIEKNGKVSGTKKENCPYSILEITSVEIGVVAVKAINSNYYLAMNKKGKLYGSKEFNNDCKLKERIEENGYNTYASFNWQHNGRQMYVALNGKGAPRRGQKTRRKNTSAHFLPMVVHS

[6] = system: glycogen synthase kinase-3 (GSK3A per assay name; protocol says GSK3B); assay: compounds binding glycogen synthase kinase-3 – biochemical, small-molecule microarray, 635 nm fluorescence, GSK3A, primary screen (AID 1103); conditions: fluorescence 635 nm, higher = more signal; further: the record names both GSK3A and GSK3B
[7] = molecular target: Epidermal growth factor receptor (Homo sapiens) (UniProt P00533); assay: compounds binding epidermal growth factor receptor – biochemical, small-molecule microarray, 635 nm fluorescence, primary screen (AID 1104); conditions: EGFR binding, higher = more signal;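 further: score merges 667 nm emission intensity with spot signal to noise over triplicate slides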
Sequence of Epidermal growth factor receptor (Homo sapiens) (P00533 whole entry, looked up): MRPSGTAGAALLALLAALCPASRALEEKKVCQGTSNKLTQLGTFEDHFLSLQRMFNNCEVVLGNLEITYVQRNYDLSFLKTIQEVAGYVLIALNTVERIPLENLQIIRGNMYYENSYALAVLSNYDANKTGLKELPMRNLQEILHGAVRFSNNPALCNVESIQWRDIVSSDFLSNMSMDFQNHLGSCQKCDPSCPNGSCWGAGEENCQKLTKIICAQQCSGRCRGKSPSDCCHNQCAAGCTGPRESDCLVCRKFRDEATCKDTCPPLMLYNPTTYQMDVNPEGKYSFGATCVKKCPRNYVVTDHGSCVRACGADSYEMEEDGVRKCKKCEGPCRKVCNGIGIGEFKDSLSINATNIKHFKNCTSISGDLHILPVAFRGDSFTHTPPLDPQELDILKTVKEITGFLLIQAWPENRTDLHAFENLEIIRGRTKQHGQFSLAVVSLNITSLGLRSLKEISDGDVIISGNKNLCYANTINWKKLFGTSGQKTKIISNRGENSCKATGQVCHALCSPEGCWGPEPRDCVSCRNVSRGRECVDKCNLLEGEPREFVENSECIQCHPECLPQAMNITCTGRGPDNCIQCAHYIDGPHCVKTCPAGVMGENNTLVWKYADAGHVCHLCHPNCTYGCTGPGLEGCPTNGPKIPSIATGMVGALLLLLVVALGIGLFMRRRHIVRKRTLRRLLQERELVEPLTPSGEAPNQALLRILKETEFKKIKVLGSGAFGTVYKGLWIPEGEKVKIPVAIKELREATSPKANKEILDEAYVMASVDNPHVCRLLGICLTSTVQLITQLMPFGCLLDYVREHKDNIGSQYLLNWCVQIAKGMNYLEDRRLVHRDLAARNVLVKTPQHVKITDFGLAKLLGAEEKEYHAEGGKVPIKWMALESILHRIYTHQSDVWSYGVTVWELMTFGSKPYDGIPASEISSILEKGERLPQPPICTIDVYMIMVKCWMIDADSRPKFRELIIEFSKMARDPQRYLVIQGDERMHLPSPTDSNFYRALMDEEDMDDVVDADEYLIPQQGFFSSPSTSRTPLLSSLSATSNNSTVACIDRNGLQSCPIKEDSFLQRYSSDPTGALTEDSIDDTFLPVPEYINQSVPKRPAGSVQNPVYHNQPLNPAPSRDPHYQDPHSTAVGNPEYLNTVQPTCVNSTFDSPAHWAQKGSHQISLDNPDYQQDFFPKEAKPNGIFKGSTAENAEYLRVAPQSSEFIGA

[8] = molecular target: Follistatin-related protein 3 (Homo sapiens) (UniProt O95633); assay: compounds binding follistatin-related protein 3 – biochemical, small-molecule microarray, 635 nm fluorescence, primary screen (AID 1105); conditions: FSTL3 binding, higher = more signal;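 further: score merges emission near 667 nm and signal to noise per printed spot across three slides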
Sequence of Follistatin-related protein 3 (Homo sapiens) (O95633 whole entry, looked up): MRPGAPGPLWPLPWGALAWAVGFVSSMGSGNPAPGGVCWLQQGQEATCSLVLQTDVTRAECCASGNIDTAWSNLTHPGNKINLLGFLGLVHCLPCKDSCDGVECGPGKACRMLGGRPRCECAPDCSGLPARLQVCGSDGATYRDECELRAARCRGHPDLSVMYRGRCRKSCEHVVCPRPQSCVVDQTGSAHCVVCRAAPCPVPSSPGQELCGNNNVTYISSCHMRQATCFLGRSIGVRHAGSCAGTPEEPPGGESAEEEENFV

[9] = molecular target: Dickkopf-related protein 1 (Homo sapiens) (UniProt O94907); assay: small molecules binding DKK1 protein – biochemical, small-molecule microarray, 635 nm fluorescence scan, primary screen (AID 1106); conditions: higher = more signal;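 further: score merges emission near 667 nm with signal to noise over three replicate slides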
Sequence of Dickkopf-related protein 1 (Homo sapiens) (O94907 whole entry, looked up): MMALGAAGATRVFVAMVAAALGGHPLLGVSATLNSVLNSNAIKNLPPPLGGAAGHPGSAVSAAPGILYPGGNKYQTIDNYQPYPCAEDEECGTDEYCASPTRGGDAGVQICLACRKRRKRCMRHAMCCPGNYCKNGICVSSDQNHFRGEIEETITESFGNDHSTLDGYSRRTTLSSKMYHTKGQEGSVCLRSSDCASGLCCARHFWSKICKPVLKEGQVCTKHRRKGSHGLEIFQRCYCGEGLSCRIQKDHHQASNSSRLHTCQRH

[10] = system: Inhibin beta A chain (activin A); assay: small molecules binding activin A – biochemical, small-molecule microarray, 635 nm fluorescence scan, primary screen (AID 1107); conditions: INHBA, higher = more signal;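 further: mouse activin A protein probed at 4.33 µg/mL on printed slides; score merges bound-protein fluorescence near 667 nm with spot signal-to-noise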
[11] = system: Human papillomavirus type 1a protein E7 (residues 44-93); assay: small molecules binding HPV E7 44-93 – biochemical, small-molecule microarray, residues 44-93, 635 nm fluorescence, primary screen (AID 1108); conditions: fluorescence 635 nm, higher = more signal;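 further: E7 fragment applied at 1 µg/mL in TBST for 1 h at 4 C; score combines spot fluorescence with its signal to noise ratio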
[12] = hepatitis C replication reporter changes, two-sided – Huh7 cells, luciferase reporter, HCV replication inhibitor project, primary screen (AID 1109); conditions: Huh7 HCV replicon luciferase reporter, 48 h; higher = more signal;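 further: huh7 hepatoma cells harbouring a luciferase neomycin HCV replicon reporter; luciferase luminescence as measure of HCV replicon replication; test concentration not given here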
[13] = molecular target: Left-right determination factor 2 (Homo sapiens) (UniProt O00292); assay: small molecules binding LEFTY2 protein – biochemical, small-molecule microarray, 635 nm fluorescence scan, primary screen (AID 1110); conditions: higher = more signal
Sequence of Left-right determination factor 2 (Homo sapiens) (O00292 whole entry, looked up): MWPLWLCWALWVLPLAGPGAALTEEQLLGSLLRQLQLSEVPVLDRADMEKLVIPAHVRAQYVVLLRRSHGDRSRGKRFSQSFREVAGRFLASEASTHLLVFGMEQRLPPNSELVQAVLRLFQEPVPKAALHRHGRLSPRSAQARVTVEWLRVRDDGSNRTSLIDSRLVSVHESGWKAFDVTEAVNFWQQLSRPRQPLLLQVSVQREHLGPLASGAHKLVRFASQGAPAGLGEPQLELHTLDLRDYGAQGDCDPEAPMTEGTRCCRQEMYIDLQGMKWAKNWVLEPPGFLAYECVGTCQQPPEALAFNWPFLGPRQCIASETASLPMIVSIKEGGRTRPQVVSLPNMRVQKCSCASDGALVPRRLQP

[14] = molecular target: Calmodulin-1 (Homo sapiens) (UniProt P0DP23); assay: small molecules binding calmodulin-1 with EGTA – biochemical, small-molecule microarray, Cy5-labelled CALM1, profiling panel (AID 1111); conditions: Cy5-CALM1 binding fluorescence, higher = more signal;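 further: labelled calmodulin applied in Tris saline Tween buffer holding calcium plus EGTA and DTT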
[15] = molecular target: Calmodulin-1 (Homo sapiens) (UniProt P0DP23); assay: small molecules binding Ca-loaded calmodulin-1 – biochemical, small-molecule microarray, Cy5-labelled CALM1, plus calcium, artefact control for SMM control-protein annotation, profiling panel (AID 1112); conditions: Cy5-CALM1 binding fluorescence, higher = more signal;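 further: score merges spot fluorescence with signal to noise from triplicate slides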
[16] = probe aWnt5a binding to arrayed compounds – biochemical, biotinylated probe, 635/667 nm fluorescence, primary screen (AID 1113); conditions: small-molecule microarray, higher = more signal;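 further: score merges 667 nm fluorescence intensity with signal-to-noise per printed feature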
[17] = probe aShh binding to arrayed compounds – biochemical, biotinylated probe, 635/667 nm fluorescence, primary screen (AID 1114); conditions: small-molecule microarray, higher = more signal;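 further: probe is biotin-labelled aShh protein from a stem cell growth factor screen; measures binding of labelled protein to compounds printed on the slide; score merges feature fluorescence at 667 nm with signal-to-noise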
[18] = probe aNog binding to arrayed compounds – biochemical, biotinylated probe, 635/667 nm fluorescence, primary screen (AID 1115); conditions: small-molecule microarray, higher = more signal;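 further: probe is biotinylated aNog protein used at 0.15 µg/mL for 1 h at 4 C; z-score combines 667 nm fluorescence of each spot with its signal to noise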
[19] = molecular target: Torsin-1A-interacting protein 1 (Homo sapiens) (UniProt Q5JTV8); assay: compound microarray binding of lysate hLAP1 – cell lysate, small-molecule microarray, COS7 lysate, 635/667 nm fluorescence, primary screen (AID 1116); conditions: 635 nm fluorescence, higher = more signal
Sequence of Torsin-1A-interacting protein 1 (Homo sapiens) (Q5JTV8 whole entry, looked up): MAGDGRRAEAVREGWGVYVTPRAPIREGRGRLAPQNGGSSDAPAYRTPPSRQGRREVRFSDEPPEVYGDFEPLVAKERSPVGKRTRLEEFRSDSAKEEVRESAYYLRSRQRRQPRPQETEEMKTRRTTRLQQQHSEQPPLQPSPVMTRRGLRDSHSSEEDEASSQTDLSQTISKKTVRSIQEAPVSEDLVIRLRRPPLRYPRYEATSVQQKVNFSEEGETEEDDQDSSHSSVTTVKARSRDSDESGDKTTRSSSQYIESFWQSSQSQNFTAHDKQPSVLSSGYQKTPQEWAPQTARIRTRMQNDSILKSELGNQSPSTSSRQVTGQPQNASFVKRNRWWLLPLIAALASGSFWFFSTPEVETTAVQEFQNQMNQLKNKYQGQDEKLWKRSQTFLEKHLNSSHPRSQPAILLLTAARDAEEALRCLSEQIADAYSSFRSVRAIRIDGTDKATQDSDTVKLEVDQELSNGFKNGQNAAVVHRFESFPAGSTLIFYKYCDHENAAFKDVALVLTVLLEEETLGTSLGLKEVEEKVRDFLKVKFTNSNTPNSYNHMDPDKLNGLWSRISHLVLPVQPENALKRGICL

[20] = molecular target: Alpha-bungarotoxin (Bungarus multicinctus) (UniProt P60615); assay: compounds binding labelled alpha-BTX control protein – biochemical, small-molecule microarray, Alexa647 label, 635/667 nm fluorescence, artefact control for SMM control protein annotation, profiling panel (AID 1117); conditions: alpha-BTX-A647 binding fluorescence, higher = more signal
Sequence of Alpha-bungarotoxin (Bungarus multicinctus) (P60615 whole entry, looked up): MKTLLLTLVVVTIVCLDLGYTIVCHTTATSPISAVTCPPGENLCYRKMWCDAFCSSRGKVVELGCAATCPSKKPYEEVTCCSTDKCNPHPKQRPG

COc1ccc([Si](C)(C)[C@H]2[C@H](CCO)O[C@@]3(C(=O)N(C)c4c(Br)cc(C)cc43)[C@@H]2C)cc1
composite z-score [1]: 0.717
composite z-score [2]: -0.0044
composite z-score [3]: 0.202
z-score [4]: 4.6 (inactive)
composite z-score [5]: 0.333
composite z-score [6]: 0.223
composite z-score [7]: 0.127
composite z-score [8]: 0.4
composite z-score [9]: 0.0138
composite z-score [10]: 0.449
composite z-score [11]: -0.122
z-score [12]: -5.23
composite z-score [13]: 0.304
composite z-score [14]: 0.388
composite z-score [15]: 0.204
composite z-score [16]: -0.0944
composite z-score [17]: -0.138
composite z-score [18]: 0.474
composite z-score [19]: 0.269
composite z-score [20]: 0.541

COc1cc2c(cc1O)C=[N+](Cc1cccc(OC(F)(F)F)c1)CC2
composite z-score [1]: 0.674
composite z-score [2]: -0.084
composite z-score [3]: 0.39
z-score [4]: -0.663 (inactive)
composite z-score [5]: -0.0931
composite z-score [6]: -0.104
composite z-score [7]: 0.128
composite z-score [8]: 0.534
composite z-score [9]: 0.141
composite z-score [10]: 0.994
composite z-score [11]: -1.28
z-score [12]: -0.556
composite z-score [13]: -0.402
composite z-score [14]: -0.579
composite z-score [15]: -0.149
composite z-score [16]: -0.158
composite z-score [17]: -0.206
composite z-score [18]: -0.294
composite z-score [19]: 0.15
composite z-score [20]: 0.0656

COCCCNC(=O)[C@@]1(Cc2ccccc2)N=C(c2ccc(OCCCO)cc2)O[C@H]1c1ccccc1
composite z-score [1]: 1.19
composite z-score [2]: 1.22
composite z-score [3]: 1.28
z-score [4]: 0.272 (inactive)
composite z-score [5]: 0.849
composite z-score [6]: 1.02
composite z-score [7]: -0.804
composite z-score [8]: -0.569
composite z-score [9]: -0.728
composite z-score [10]: 1.01
composite z-score [11]: 0.53
z-score [12]: -1.39
composite z-score [13]: -0.582
composite z-score [14]: 2.34
composite z-score [15]: 1.05
composite z-score [16]: -0.174
composite z-score [17]: -0.36
composite z-score [18]: -0.442
composite z-score [19]: 1.96
composite z-score [20]: 2.34

COCCOC(=O)N1C(=O)[C@@]2(c3cc(C#Cc4ccc(OC)cc4)ccc31)[C@H](C(N)=O)[C@H]1C(=O)O[C@H](c3ccccc3)[C@H](c3ccccc3)N1[C@@H]2c1ccccc1OCCO
composite z-score [1]: 1.48
composite z-score [2]: 0.714
composite z-score [3]: 0.634
z-score [4]: -0.265 (inactive)
composite z-score [5]: 1.12
composite z-score [6]: 1.21
composite z-score [7]: 0.824
composite z-score [8]: 0.93
composite z-score [9]: 0.705
composite z-score [10]: 0.312
composite z-score [11]: 1.33
z-score [12]: -1.49
composite z-score [13]: 0.738
composite z-score [14]: 2.22
composite z-score [15]: 0.618
composite z-score [16]: -0.0134
composite z-score [17]: -0.0988
composite z-score [18]: 0.168
composite z-score [19]: 2.3
composite z-score [20]: 2.97

CN(C)C(=O)[C@@]1(Cc2ccccc2CN=[N+]=[N-])N=C(c2ccc(OCCCO)cc2)O[C@H]1c1ccccc1
composite z-score [1]: 1.67
composite z-score [2]: -0.274
composite z-score [3]: 1.01
z-score [4]: 0.249 (inactive)
composite z-score [5]: 1.21
composite z-score [6]: 0.585
composite z-score [7]: -0.333
composite z-score [8]: -0.283
composite z-score [9]: -0.766
composite z-score [10]: 0.823
composite z-score [11]: 0.993
z-score [12]: -2.96
composite z-score [13]: -0.498
composite z-score [14]: 0.691
composite z-score [15]: 0.46
composite z-score [16]: 0.0077
composite z-score [17]: -0.0243
composite z-score [18]: 1.83
composite z-score [19]: 1.43
composite z-score [20]: 1.33

C=CCOC(=O)[C@H]1[C@@H]2C(=O)O[C@@H](c3ccccc3)[C@@H](c3ccccc3)N2[C@@H](c2ccc(OCCOC(=O)[C@@H]3C[C@@H]4C(=O)N[C@@H](CCCC[N+](C)(C)C)C(=O)N4[C@@H]3c3ccc(O)cc3)cc2)[C@]12C(=O)Nc1ccccc12
composite z-score [1]: 1.05
composite z-score [2]: 0.415
composite z-score [3]: -0.372
z-score [4]: -0.794 (inactive)
composite z-score [5]: 0.805
composite z-score [6]: 1.3
composite z-score [7]: 0.383
composite z-score [8]: 1.24
composite z-score [9]: 0.716
composite z-score [10]: -0.0117
composite z-score [11]: 1.26
z-score [12]: -1.11
composite z-score [13]: 0.498
composite z-score [14]: -0.0632
composite z-score [15]: -0.499
composite z-score [16]: -0.0398
composite z-score [17]: 0.123
composite z-score [18]: -0.13
composite z-score [19]: 0.425
composite z-score [20]: 0.428

Cc1ccc(S[C@]2(C(=O)NC(C)C)CC(=O)N(Cc3ccccc3Cl)[C@@H]2c2ccc(CO)cc2I)cc1
composite z-score [1]: 1
composite z-score [2]: 0.0056
composite z-score [3]: 1.07
z-score [4]: 0.0132 (inactive)
composite z-score [5]: -1.05
composite z-score [6]: -0.26
composite z-score [7]: -1.51
composite z-score [8]: -0.674
composite z-score [9]: -1.39
composite z-score [10]: 0.762
composite z-score [11]: 0.472
z-score [12]: -2.47
composite z-score [13]: -2.08
composite z-score [14]: 0.0453
composite z-score [15]: -0.174
composite z-score [16]: -0.252
composite z-score [17]: -0.283
composite z-score [18]: -0.158
composite z-score [19]: -0.252
composite z-score [20]: 1.33

Cc1ccc(S[C@]2(C(=O)NCCN3CCOCC3)CC(=O)N(Cc3ccccc3)[C@@H]2c2ccc(CO)cc2I)cc1
composite z-score [1]: 1.41
composite z-score [2]: 0.361
composite z-score [3]: 1.11
z-score [4]: -1.88 (inactive)
composite z-score [5]: -1.61
composite z-score [6]: -1.12
composite z-score [7]: -1.72
composite z-score [8]: -1.24
composite z-score [9]: -1.51
composite z-score [10]: 0.476
composite z-score [11]: 0.0104
z-score [12]: -3.12
composite z-score [13]: -0.601
composite z-score [14]: -0.318
composite z-score [15]: -0.431
composite z-score [16]: -0.124
composite z-score [17]: -0.17
composite z-score [18]: 0.0323
composite z-score [19]: -0.914
composite z-score [20]: -1.07

COCCCN1C(=O)[C@@]2(Cc3ccccc31)c1ccccc1C(=O)N(Cc1ccccc1C(F)(F)F)[C@H]2c1ccc(CO)cc1
composite z-score [1]: 1.13
composite z-score [2]: -0.106
composite z-score [3]: -0.563
z-score [4]: 0.498 (inactive)
composite z-score [5]: 0.94
composite z-score [6]: 0.561
composite z-score [7]: 0.12
composite z-score [8]: 0.919
composite z-score [9]: 0.756
composite z-score [10]: 0.915
composite z-score [11]: 0.898
z-score [12]: -0.311
composite z-score [13]: 0.33
composite z-score [14]: -0.47
composite z-score [15]: -0.206
composite z-score [16]: 0.439
composite z-score [17]: -0.243
composite z-score [18]: 1.79
composite z-score [19]: 0.094
composite z-score [20]: 0.33

[N-]=[N+]=NCc1ccccc1[C@@H]1OC(c2ccc(OCCCO)cc2)=N[C@]1(CCS(=O)(=O)c1ccccc1)C(=O)NCc1ccccc1
composite z-score [1]: 1.54
composite z-score [2]: 1.14
composite z-score [3]: 0.993
z-score [4]: -0.392 (inactive)
composite z-score [5]: 1.25
composite z-score [6]: 1.26
composite z-score [7]: 0.274
composite z-score [8]: 0.869
composite z-score [9]: 0.494
composite z-score [10]: 1.07
composite z-score [11]: 0.512
z-score [12]: -1.78
composite z-score [13]: 0.526
composite z-score [14]: 1.02
composite z-score [15]: 0.222
composite z-score [16]: 0.301
composite z-score [17]: 0.487
composite z-score [18]: 2.12
composite z-score [19]: 0.142
composite z-score [20]: 2.18
